HP1b chromo inh: HP1-beta chromodomain-methylated histone interaction inhibition; P83916; AlphaScreen HP1-beta / biotin-H3K9me3 peptide binding; Potency, µM (titrated, usually from 114 µM), inactives show at the top dose activity change, negative = inhibition, hits mostly inhibitors; 0.56% of 390,000 active; also: potency is read from the fitted curve at half-maximal effect; nearly all actives have a fitted effect of over 70% in size
Target sequence (P83916 whole entry, looked up): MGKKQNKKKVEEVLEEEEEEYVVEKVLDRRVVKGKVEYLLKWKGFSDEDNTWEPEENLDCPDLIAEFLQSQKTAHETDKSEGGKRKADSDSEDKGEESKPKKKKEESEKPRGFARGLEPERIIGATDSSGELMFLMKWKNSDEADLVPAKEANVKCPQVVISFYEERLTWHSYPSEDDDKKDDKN
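HP1-beta protein (50 nM final) preincubated 30 min at room temperature with biotinylated H3(1-18)K9me3 peptide (50 nM) in PBS pH 7.4, 0.01% Tween-20, then compound added for 30 min. AlphaScreen streptavidin donor/nickel chelate acceptor beads (10 ug/mL final), 30 min dark, luminescence read.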
JMJD2A Tudor: inhibitors of human JMJD2A Tudor domain. AlphaScreen JMJD2A-Tudor / H3K4me3 peptide binding. Potency, µM (doses to about 114 µM), without a hit: top-dose activity change, negative = inhibition, hits mostly inhibitors. 4.4% of 390,000 active. AID 504339; also: potency is read from the fitted curve at half-maximal effect; % is scaled to controls: 0 for no effect and ±100 for the full control effect; nearly all actives have a fitted effect of over 50% in size
PI5P4K alpha inh: blocks human PI5P4K alpha kinase activity. PI5P4Kalpha enzyme, ADP-Glo luminescence, 60 min; hits give low values. P48426. max response, %. 1.2% of 330,000 active; active = max response of -50% or lower; inconclusive = between -30% and -50%; inactive = -30% or higher; also: value at the top dose of about 77 µM; % is scaled to controls: 0 for no effect and ±100 for the full control effect
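ADP-Glo luminescence end-point read after a 60 min room-temperature kinase reaction of PI5P4Kalpha plus substrate, initiated with ATP at 5 microM final. Buffer: 0.038 M HEPES pH 7.4, EGTA, 0.1% CHAPS, 5% DMSO.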
L3MBTL1 block: L3MBTL1 (human) inhibition; Q9Y468; AlphaScreen L3MBTL1–H3K9me1 peptide binding; Potency, µM (highest dose often 57.1 µM), for inactives: top-dose activity, negative = inhibition, actives largely listed as inhibitors; 0.66% of 230,000 active; AID 485360; also: potency is read from the fitted curve at half-maximal effect; % is scaled to controls: 0 for no effect and ±100 for the full control effect; nearly all actives have a fitted effect of over 60% in size
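Read-out is AlphaScreen signal from streptavidin donor and nickel chelate acceptor beads (10 ug/mL final each) bridging L3MBTL1 (50 nM) and biotinylated K9-monomethylated H3(1-15) peptide (75 nM), after 30 min compound exposure at room temperature.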
G9a inh: inhibitors of human histone lysine methyltransferase G9a | G9a H3K9 monomethylation, AlphaScreen, 2 h | Potency, µM (doses to about 102 µM), for the others: at the top dose activity, negative = inhibition, actives largely listed as inhibitors | 8.8% of 350,000 active | AID 504332; also: potency is read from the fitted curve at half-maximal effect; % is scaled to controls: 0 for no effect and ±100 for the full control effect; nearly all actives have a fitted effect of over 75% in size
Target sequence (Q96KQ7 913-1193 limits assumed): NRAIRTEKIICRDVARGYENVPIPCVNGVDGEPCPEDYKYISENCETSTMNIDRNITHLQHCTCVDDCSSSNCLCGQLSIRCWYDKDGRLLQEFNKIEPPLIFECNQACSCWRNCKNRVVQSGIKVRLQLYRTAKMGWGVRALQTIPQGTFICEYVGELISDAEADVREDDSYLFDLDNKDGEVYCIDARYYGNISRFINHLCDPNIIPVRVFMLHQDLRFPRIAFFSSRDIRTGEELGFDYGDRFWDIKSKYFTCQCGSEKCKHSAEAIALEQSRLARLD
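Step 1: enzyme (final 20 nM) with compound, 15 min RT. Step 2: substrate peptide 500 nM and SAM 20 uM, 2 h RT. Step 3: anti-H3K9me1 antibody and AlphaScreen beads, 10 min, then plate read.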
BAZ2B block: inhibitors of human BAZ2B bromodomain; Q9UIF8; AlphaScreen BAZ2B-H3K14Ac peptide displacement; Potency, µM (top dose mostly 114 µM), for the others: at the top dose activity change, negative = inhibition, hits mostly inhibitors; 4.4% of 360,000 active; also: potency is read from the fitted curve at half-maximal effect; % is scaled to controls: 0 for no effect and ±100 for the full control effect; nearly all actives have a fitted effect of over 60% in size
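AlphaScreen luminescence quantifies BAZ2B engagement of H3K14Ac peptide; the protein and biotinylated peptide are both at 50 nM final, buffer PBS pH 7.4 with 0.01% Tween-20, all steps at room temperature.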
Numbers without * were called inactive; [ ] = dose if it differs, or a comment. Hits are enriched below; roughly 11% of the tested compounds scored in any of these assays. Unless noted, calls follow the shape of the dose curve; as a rule, active = well fitted inhibition curve with a large enough effect; inconclusive = small, poorly fitted or top-dose-only effect; inactive = no such curve, though single readings can be large or run the other way.

O=C(NNc1ccc([N+](=O)[O-])cc1)c1ccccc1F was read as HP1b chromo inh 13%, JMJD2A Tudor -26%, PI5P4K alpha inh 1, L3MBTL1 block -4%, G9a inh 35µM* and BAZ2B block -38%.
`COC(=O)CNC(=O)CCC(=O)N1CCN(C(c2ccccc2)c2ccccc2)CC1` gave HP1b chromo inh 50%, JMJD2A Tudor -4%, PI5P4K alpha inh -1, L3MBTL1 block 0%, G9a inh 1% and BAZ2B block -17%.
Screening O=C(CSc1ccc(-c2cccs2)nn1)Nc1ccccc1 returned HP1b chromo inh 33%, JMJD2A Tudor -7%, PI5P4K alpha inh 6, G9a inh 8% and BAZ2B block -12%.
COc1ccnc(CS(=O)c2nc3cc(C(O)(F)F)ccc3[nH]2)c1OC (centres undefined) was read as HP1b chromo inh 22%, JMJD2A Tudor 79µM*, PI5P4K alpha inh 3, G9a inh 20µM* and BAZ2B block -1%.
`CC(OCc1ccccc1)C(NC(=O)OC(C)(C)C)C(=O)NC1COC2CC(n3cc(F)c(=O)[nH]c3=O)OC12` (centres undefined) gave HP1b chromo inh 31% and JMJD2A Tudor -7%.
`CN(C)S(=O)(=O)c1cccc(NC(=S)N/N=C/C(c2ccccc2)c2ccccc2)c1` gave HP1b chromo inh 43%, JMJD2A Tudor inconclusive, PI5P4K alpha inh -4, L3MBTL1 block -6%, G9a inh 25µM* and BAZ2B block 1%.
For CN(C)S(=O)(=O)c1ccc(C(=O)NCc2ccco2)cc1 the results were HP1b chromo inh 20%, JMJD2A Tudor -1%, PI5P4K alpha inh 3, L3MBTL1 block -27%, G9a inh -11% and BAZ2B block -11%.
For CCOC(=O)c1ccc(/C=C2/C=C(c3ccccc3)N(c3ccc(Cl)c(C(=O)O)c3)C2=O)cc1 the results were HP1b chromo inh -21%, JMJD2A Tudor inconclusive, PI5P4K alpha inh inconclusive, L3MBTL1 block -10%, G9a inh 11µM* and BAZ2B block 50µM*.
For CCOC(=O)C(NC(=O)CCl)(Nc1sc(C)c(CC)c1C#N)C(F)(F)F (centres undefined) the results were HP1b chromo inh 43%, JMJD2A Tudor -12%, PI5P4K alpha inh 2, L3MBTL1 block 4%, G9a inh 25µM* and BAZ2B block -6%.
COc1cc(NS(=O)(=O)c2ccc(NC(=S)NC(=O)/C=C/c3ccco3)cc2)ncn1 was read as HP1b chromo inh inconclusive, JMJD2A Tudor 18µM*, PI5P4K alpha inh -56*, L3MBTL1 block inconclusive, G9a inh inconclusive and BAZ2B block -35%.
`S=c1[nH]c(-c2ccccc2)cn1/N=C/c1cccc2ccccc12` gave HP1b chromo inh -21%, JMJD2A Tudor inconclusive, PI5P4K alpha inh 7, L3MBTL1 block -11%, G9a inh -43% and BAZ2B block inconclusive.
For S=C(c1cn(Cc2ccc(Br)cc2)c2ccccc12)N1CCOCC1 the results were HP1b chromo inh inconclusive, JMJD2A Tudor 25µM*, PI5P4K alpha inh 2, L3MBTL1 block -9%, G9a inh inconclusive and BAZ2B block inconclusive.
`O=C1c2ccccc2C(=O)N1/N=C/c1ccc(O)c(O)c1` gave HP1b chromo inh -20%[57 µM], JMJD2A Tudor 8.9µM*, PI5P4K alpha inh -12, L3MBTL1 block inconclusive, G9a inh 11µM* and BAZ2B block inconclusive.
`COc1ccccc1N1CCN(S(=O)(=O)c2cc(C(=O)Nc3ccc(Oc4ccccc4)cc3)ccc2F)CC1` gave HP1b chromo inh 43%, JMJD2A Tudor -22%, G9a inh -18%[59 µM] and BAZ2B block -2%.
`COc1ccc(OC)c(C2C3=C(CC(C)(C)CC3=O)Nc3nnnn32)c1` (centres undefined) gave HP1b chromo inh 34%, JMJD2A Tudor -12%, PI5P4K alpha inh 6, L3MBTL1 block 8%, G9a inh 34%[59 µM] and BAZ2B block -3%.
CC1CCN(CCCCOc2ccccc2F)CC1 was read as HP1b chromo inh 1%, JMJD2A Tudor 10µM*, PI5P4K alpha inh -12, G9a inh -15% and BAZ2B block 50µM*.
`COc1cc(/C=C/c2nc(C#N)c(N3CCCCC3)o2)cc(OC)c1OC` gave HP1b chromo inh 41%, JMJD2A Tudor -2%, G9a inh -4%[59 µM] and BAZ2B block -31%.
